Screens from PubChem BioAssay.
Hits are enriched below; roughly 3.8% of the tested compounds scored in any of these assays.
HSF1 inhib – HSF1 inhibitors in luciferase reporter cells, primary screen, cell-based, NIH3T3, luminescence; NIH3T3-HGL HSE-luciferase, MG132-induced, luminescence 8 h; active compounds read low; activity change, negative = inhibition, % at 7.5 µM (by protocol); 300,000 tested, 0.77% active;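 active = more than half of replicate wells show activity change below -50%, luminescence cut by over half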;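 note: luciferase reports HSF-1 transcriptional activity via heat shock element; 0% = median of DMSO wells and -100% = zero luminescence signal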
p-CIP stab down – p/CIP-EGFP fusion destabilizers, primary screen, fluorescence, F442A cells; 16 h; decrease of EGFP signal, % at 10 µM; 290,000 tested, 0.01% active; AID 1984, 2009;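 active = EGFP signal decrease of at least 30% at 10 µM or well 3 SD below plate mean, unless failing retest; inactive = the rest, including hits failing retest or dose response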
Target sequence (Q05BA5 1-1403): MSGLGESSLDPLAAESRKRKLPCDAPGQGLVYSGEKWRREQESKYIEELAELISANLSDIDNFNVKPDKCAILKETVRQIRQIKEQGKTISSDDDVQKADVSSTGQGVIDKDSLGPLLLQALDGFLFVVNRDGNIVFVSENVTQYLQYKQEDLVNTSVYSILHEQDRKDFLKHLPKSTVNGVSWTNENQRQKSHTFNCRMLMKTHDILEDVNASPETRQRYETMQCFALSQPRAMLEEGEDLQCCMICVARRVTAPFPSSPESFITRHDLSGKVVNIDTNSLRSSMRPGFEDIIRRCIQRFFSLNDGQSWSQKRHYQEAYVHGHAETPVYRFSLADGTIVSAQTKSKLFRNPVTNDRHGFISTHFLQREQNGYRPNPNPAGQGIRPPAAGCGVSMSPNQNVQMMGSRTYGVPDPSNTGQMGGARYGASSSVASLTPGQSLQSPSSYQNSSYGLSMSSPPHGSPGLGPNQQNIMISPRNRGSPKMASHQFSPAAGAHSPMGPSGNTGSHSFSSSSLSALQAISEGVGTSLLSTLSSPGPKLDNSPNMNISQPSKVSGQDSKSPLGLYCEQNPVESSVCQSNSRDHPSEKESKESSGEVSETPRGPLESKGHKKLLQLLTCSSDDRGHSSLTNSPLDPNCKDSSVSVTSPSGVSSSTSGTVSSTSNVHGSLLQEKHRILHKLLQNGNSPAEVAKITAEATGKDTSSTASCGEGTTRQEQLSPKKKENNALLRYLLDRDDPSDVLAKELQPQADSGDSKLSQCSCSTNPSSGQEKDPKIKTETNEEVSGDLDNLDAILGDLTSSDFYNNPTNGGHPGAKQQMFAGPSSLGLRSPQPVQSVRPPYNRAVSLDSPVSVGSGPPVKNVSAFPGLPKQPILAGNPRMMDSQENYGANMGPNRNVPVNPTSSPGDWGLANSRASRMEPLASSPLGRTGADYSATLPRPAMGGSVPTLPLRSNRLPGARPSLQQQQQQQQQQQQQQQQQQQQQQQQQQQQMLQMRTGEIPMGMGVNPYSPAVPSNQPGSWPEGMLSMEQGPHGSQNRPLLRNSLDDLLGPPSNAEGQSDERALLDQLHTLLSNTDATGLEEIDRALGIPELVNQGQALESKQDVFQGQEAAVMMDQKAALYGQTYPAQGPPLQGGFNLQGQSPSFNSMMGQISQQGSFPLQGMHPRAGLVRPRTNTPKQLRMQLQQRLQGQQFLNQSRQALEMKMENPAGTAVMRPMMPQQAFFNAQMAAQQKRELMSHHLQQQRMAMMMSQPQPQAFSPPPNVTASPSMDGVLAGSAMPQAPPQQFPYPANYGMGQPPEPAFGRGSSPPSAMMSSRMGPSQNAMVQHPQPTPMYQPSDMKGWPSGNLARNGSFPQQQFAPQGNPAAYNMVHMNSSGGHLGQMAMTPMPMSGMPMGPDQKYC
HSP90 refold inh – HSP90 inhibitors, primary screen, cell lysate, luminescence; inhibition, % at 5.6 µM; AID 1789, 2009; Rabbit reticulocyte lysate, luciferase refolding luminescence, 3 h; Heat shock protein HSP 90 (rabbit reticulocyte lysate; luciferase refolding); 290,000 tested, 0.91% active;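 active = inhibition above the screen-wide mean plus 3 SD, computed separately per campaign, cut at about 16% in these data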;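 note: 0% = DMSO wells and 100% = 60 µM geldanamycin wells; inhibitors lower the luminescence because luciferase stays unfolded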
HSF-1 act – HSF-1 activators, primary screen, NIH3T3-HGL cells, MG132 stress, luminescence, single point; activation, % at 9 µM; NIH3T3-HGL HSF-1 luciferase reporter, 8 h; 100% = twice DMSO control signal; 300,000 tested, 1.7% active; AID 504408, 2011;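 active = mean replicate activation of at least 50% with a set share of replicates each reaching 50%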;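 note: 0% = median of the neutral control wells and 100% = twice that signal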
Hsp70 activator – Hsp70 transcriptional activators, primary screen, cell-based, HeLa, Hsp70 promoter luciferase, luminescence, 10 µM | 200,000 tested, 0.04% active | AID 1203, 2008 | activation, % at 10 µM | HeLa Hsp70 promoter luciferase reporter; scaled: vehicle 0, proteasome-inhibitor control 100%;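 active = activation above the mean across all tested compounds plus 3 SD, cutoff set per campaign, cut at about 5.5% in these data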;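 note: 100% = MG132 at 30 µM as the positive control and 0% = DMSO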
NALP1 inh – NALP1 inflammasome inhibitors in reconstituted yeast, colorimetric, S. cerevisiae, triplicate retest; S. cerevisiae NALP1/ASC/caspase-1 growth, X-gal OD620, 72 h; 280,000 tested, 0.61% active; inhibition, % at 10 µM; in the data active = inhibition mostly above about 24%, no sharp cut-off; inactive = mostly below about 32%
* = called active by the depositor; x = not tested or not shown.

SMILES | HSF1 inhib | p-CIP stab down | HSP90 refold inh | HSF-1 act | Hsp70 activator | NALP1 inh
O=C(Nc1ccccc1F)N1CCc2ccccc2C1 | 9 | 3 | -2 | 17 | x | 14
COc1ccc(N=Nc2cc(C)ccc2O)cc1 | 74 | -6 | 4 | 59* | x | 6
CCN(CC)S(=O)(=O)c1ccc2c(c1)c(=O)c(C(=O)NCc1ccco1)cn2C | -90* | -1 | -1 | -93 | 0 | 9
O=C(/C=C/c1ccc(Cl)cc1)NCc1cccs1 | -13 | -6 | -1 | -5 | 0 | 20
CC(=O)CSc1nnc(-c2ccc(S(=O)(=O)N3CCCC3)cc2)n1C | -1 | -10 | 1 | -8 | x | -1
COc1cccc(C(=O)Nc2ccc(NC(=O)C3C4C=CC(C4)C3C(=O)O)cc2)c1 (configuration not stated) | 39 | 3 | -1 | 44 | x | 18
CCOC(=O)C1(CC2CCCCO2)CCN(Cc2nc3ccccc3[nH]2)CC1 (configuration not stated) | -97* | -7 | 2 | -97 | 0 | -19
CC(C)S(=O)(=O)c1csc(NC(=O)Nc2ccc(Cl)cc2)c1 | 60 | -7 | -1 | 77* | x | -9
CCOC(=O)c1c(NC(=S)N2CCOCC2)sc2c1CCN(C(=O)OCC)C2 | 33 | -20 | 5 | 28 | x | -6
C=C(C)CNC(=S)N/N=C/c1ccc([N+](=O)[O-])cc1 | -4 | 6 | 0 | 15 | 0 | 32*
O=C(Cc1cccs1)N=Nc1c(O)[nH]c2ccc(Br)cc12 | x | 0 | 0 | x | x | -3
Cn1c(O)c(/C=N/Nc2ccccc2)c(=O)n(C)c1=O | -7 | 4 | 16* | -7 | 0 | 1
NC(=O)c1c(NC(=O)c2ccc([N+](=O)[O-])o2)sc2c1CCCC2 | 64 | -22 | 2 | 116* | x | -26
Cc1ccccc1CN(C)C1CCN(C)CC1 | 3 | 10 | -4 | 15 | x | 18
COc1ccc(N=Nc2ccc(CO)cc2)cc1 | 26 | x | x | 72* | x | x
Cc1ccc(NC(=O)n2ncc3c(C)cccc32)c(C)c1 | 17 | -5 | -2 | 57* | x | 16
COc1ccc(C(=O)c2c(C(F)(F)F)oc3c2C(=O)c2ccccc2C3=O)cc1 | -94* | -7 | 13 | -94 | -1 | 53
CCc1sc(C(=O)Nc2ncccc2C)cc1C | -1 | -9 | -3 | -3 | x | 18
CC(C)(C)NCc1cc(Cl)ccc1OCc1ccccc1F | -2 | -15 | -4 | 3 | 0 | 3
Clc1cccc(N/N=C/c2ccc(N3CCOCC3)cc2)c1 | -22 | -16 | -1 | -18 | 0 | -1
CCCCN1C(=O)/C(=C2\SC(N3CCCCC3)=NC2=O)c2ccccc21 | 36 | -1 | 0 | 51* | 0 | 3
Cc1cccc(NC(=S)N=Nc2c(O)[nH]c3ccccc23)c1 | 55 | 8 | 0 | 90* | 0 | 20
NC(=O)C1(C(N)=O)OC1c1ccccc1 (configuration not stated) | 4 | -12 | -2 | 11 | x | -2
O=C(CSc1nc2ccsc2c(=O)n1CC1CCC(C(=O)O)CC1)NCCc1ccc(Cl)cc1 (configuration not stated) | -6 | -8 | -2 | 14 | x | 0
O=C(Nc1ccc2c(c1)CCC2)c1ccc(Br)o1 | 21 | -3 | 5 | 39 | 0 | 22
CC1CCc2nc3sc4c(c3c(N)c2C1)CCCC4 (configuration not stated) | 21 | -10 | -2 | 35 | 0 | 74*
c1csc(-c2nc3ccccn3c2NC2CCCCC2)c1 | 19 | -27 | -2 | 14 | 0 | -1
